Test results reported in ChEMBL document CHEMBL1961873, “Compounds: GSK PKIS; Assays: Nanosyn kinase panel” (2012).
Where “and” joins values, the source holds several entries; their conditions need not be identical. Identical values can stand only once.

How the values were obtained:
[1] = target: T1, Serine/threonine-protein kinase TBK1 (Homo sapiens) (UniProt Q9UHD2); details: at 1 µM;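 note: values are mean inhibition of TBK1, screened as part of the GSK published kinase inhibitor set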
T1 sequence (whole entry): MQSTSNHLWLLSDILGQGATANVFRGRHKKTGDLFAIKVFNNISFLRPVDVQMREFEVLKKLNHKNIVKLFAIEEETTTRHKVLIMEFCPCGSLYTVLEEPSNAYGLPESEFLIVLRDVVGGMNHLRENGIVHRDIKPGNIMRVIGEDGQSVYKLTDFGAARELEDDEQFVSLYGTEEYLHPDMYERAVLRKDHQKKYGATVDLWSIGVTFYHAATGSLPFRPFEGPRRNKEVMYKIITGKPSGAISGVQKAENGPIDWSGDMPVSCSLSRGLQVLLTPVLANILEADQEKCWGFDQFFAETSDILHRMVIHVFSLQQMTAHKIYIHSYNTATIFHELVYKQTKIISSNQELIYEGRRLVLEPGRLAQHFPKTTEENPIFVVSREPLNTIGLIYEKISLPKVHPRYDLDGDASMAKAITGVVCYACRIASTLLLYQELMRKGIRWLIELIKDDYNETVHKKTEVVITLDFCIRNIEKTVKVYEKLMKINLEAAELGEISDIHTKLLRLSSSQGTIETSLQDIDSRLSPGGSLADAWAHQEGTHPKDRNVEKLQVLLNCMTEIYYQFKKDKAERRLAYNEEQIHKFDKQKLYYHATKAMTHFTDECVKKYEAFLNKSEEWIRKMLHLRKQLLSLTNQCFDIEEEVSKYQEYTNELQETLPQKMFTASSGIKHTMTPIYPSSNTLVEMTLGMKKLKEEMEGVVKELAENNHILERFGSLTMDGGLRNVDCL

[2] = target: T2, Testis-specific serine/threonine-protein kinase 1 (Homo sapiens) (UniProt Q9BXA7); details: at 0.1 µM
T2 sequence (whole entry): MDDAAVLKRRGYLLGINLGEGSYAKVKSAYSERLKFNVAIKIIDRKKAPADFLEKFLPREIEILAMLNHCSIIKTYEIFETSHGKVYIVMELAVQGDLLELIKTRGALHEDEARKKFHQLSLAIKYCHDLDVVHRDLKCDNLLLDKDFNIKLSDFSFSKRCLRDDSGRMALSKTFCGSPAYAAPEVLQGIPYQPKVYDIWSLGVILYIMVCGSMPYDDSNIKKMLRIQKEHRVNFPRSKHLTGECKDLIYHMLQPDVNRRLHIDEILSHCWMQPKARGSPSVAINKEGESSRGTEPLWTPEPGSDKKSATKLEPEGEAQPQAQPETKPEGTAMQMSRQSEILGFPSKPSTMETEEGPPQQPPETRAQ

[3] = target: T2, Testis-specific serine/threonine-protein kinase 1 (Homo sapiens); details: at 1 µM
[4] = target: T3, Testis-specific serine/threonine-protein kinase 2 (Homo sapiens) (UniProt Q96PF2); details: at 0.1 µM
T3 sequence (whole entry): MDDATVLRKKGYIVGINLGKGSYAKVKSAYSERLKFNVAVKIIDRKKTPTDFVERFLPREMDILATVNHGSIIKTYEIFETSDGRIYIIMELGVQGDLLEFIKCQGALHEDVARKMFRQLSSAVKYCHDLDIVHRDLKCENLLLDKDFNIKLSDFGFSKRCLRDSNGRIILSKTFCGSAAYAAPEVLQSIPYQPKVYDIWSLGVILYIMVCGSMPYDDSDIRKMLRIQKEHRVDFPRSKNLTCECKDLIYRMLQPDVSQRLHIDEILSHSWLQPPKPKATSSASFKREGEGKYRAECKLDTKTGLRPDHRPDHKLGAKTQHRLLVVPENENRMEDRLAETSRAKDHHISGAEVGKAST

[5] = target: T3, Testis-specific serine/threonine-protein kinase 2 (Homo sapiens); details: at 1 µM
[6] = target: Casein kinase I isoform alpha (Homo sapiens) (UniProt P48729); details: at 0.1 µM
[7] = target: Casein kinase I isoform alpha (Homo sapiens) (UniProt P48729); details: at 1 µM
[8] = target: Casein kinase I isoform gamma-1 (Homo sapiens) (UniProt Q9HCP0); details: at 0.1 µM
[9] = target: Casein kinase I isoform gamma-1 (Homo sapiens) (UniProt Q9HCP0); details: at 1 µM
[10] = target: Casein kinase I isoform gamma-2 (Homo sapiens) (UniProt P78368); details: at 0.1 µM
[11] = target: Casein kinase I isoform gamma-2 (Homo sapiens) (UniProt P78368); details: at 1 µM
[12] = target: Casein kinase I isoform gamma-3 (Homo sapiens) (UniProt Q9Y6M4); details: at 0.1 µM
[13] = target: Casein kinase I isoform gamma-3 (Homo sapiens) (UniProt Q9Y6M4); details: at 1 µM
[14] = target: Cyclin-dependent kinase 1 (Homo sapiens) (UniProt P06493); details: at 0.1 µM
[15] = target: Cyclin-dependent kinase 1 (Homo sapiens) (UniProt P06493); details: at 1 µM
[16] = target: Cyclin-dependent kinase 2 (Homo sapiens) (UniProt P24941); details: at 0.1 µM
[17] = target: Cyclin-dependent kinase 2 (Homo sapiens) (UniProt P24941); details: at 1 µM
[18] = target: Cyclin-dependent kinase 2 (Homo sapiens) (UniProt P24941); details: at 0.1 µM; remark: listed apart in the source
[19] = target: Cyclin-dependent kinase 2 (Homo sapiens) (UniProt P24941); details: at 1 µM; remark: listed apart in the source
[20] = target: CDK3/Cyclin E (Homo sapiens) (UniProt P24864+Q00526); details: at 0.1 µM;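 note: reported percentages are mean inhibition values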
Chain of CDK3/Cyclin E (Homo sapiens) (P24864 whole entry, looked up): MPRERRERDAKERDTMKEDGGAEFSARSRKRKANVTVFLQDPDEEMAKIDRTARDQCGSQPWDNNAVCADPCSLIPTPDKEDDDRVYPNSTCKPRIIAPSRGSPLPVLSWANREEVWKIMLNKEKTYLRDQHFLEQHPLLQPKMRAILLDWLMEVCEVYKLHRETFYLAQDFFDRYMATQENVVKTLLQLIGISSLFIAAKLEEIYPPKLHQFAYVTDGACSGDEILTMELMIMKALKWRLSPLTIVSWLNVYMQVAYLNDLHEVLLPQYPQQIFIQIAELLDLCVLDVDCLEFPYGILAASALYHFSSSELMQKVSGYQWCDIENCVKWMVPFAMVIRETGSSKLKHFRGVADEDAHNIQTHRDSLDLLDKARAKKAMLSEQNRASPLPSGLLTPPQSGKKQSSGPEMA
Chain of CDK3/Cyclin E (Homo sapiens) (Q00526 whole entry, looked up): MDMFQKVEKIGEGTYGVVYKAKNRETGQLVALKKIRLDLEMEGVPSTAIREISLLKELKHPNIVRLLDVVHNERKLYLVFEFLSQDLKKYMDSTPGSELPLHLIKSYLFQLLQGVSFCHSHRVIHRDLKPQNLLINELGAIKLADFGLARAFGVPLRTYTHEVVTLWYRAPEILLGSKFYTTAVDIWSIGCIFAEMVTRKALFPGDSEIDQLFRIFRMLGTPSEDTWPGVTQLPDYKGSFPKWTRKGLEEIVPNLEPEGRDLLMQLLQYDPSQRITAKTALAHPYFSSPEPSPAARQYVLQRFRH

Chain of Casein kinase I isoform gamma-2 (Homo sapiens) (P78368 whole entry, looked up, canonical isoform): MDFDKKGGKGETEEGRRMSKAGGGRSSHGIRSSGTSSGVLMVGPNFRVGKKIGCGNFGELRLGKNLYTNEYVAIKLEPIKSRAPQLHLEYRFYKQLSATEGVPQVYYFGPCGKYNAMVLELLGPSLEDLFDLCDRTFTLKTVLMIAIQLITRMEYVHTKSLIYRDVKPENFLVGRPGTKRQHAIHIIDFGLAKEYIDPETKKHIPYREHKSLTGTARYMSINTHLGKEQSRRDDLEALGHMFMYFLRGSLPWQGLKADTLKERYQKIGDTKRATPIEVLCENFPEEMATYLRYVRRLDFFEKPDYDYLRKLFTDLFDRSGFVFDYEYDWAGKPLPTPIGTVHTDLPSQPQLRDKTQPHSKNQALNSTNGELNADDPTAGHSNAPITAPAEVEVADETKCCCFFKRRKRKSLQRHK
Chain of Casein kinase I isoform alpha (Homo sapiens) (P48729 2-337 limits assumed): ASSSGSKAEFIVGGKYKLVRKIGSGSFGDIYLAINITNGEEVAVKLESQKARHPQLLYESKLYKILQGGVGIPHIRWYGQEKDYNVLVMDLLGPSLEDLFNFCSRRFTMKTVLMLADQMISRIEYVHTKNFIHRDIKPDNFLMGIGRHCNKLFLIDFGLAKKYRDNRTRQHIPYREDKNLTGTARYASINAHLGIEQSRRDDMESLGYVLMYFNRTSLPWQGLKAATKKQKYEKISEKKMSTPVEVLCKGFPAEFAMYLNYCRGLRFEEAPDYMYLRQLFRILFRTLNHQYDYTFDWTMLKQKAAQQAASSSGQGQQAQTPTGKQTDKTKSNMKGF
Chain of Cyclin-dependent kinase 1 (Homo sapiens) (P06493 whole entry, looked up): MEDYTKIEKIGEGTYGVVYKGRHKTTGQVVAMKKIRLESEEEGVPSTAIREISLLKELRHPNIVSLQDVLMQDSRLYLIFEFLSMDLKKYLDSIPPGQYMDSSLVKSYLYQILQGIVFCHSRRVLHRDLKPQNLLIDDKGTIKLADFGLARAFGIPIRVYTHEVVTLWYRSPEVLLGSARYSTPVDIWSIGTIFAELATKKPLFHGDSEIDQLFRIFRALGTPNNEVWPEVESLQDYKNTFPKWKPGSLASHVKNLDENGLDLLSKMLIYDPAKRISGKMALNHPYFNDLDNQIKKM
Chain of Casein kinase I isoform gamma-3 (Homo sapiens) (Q9Y6M4 whole entry, looked up, canonical isoform): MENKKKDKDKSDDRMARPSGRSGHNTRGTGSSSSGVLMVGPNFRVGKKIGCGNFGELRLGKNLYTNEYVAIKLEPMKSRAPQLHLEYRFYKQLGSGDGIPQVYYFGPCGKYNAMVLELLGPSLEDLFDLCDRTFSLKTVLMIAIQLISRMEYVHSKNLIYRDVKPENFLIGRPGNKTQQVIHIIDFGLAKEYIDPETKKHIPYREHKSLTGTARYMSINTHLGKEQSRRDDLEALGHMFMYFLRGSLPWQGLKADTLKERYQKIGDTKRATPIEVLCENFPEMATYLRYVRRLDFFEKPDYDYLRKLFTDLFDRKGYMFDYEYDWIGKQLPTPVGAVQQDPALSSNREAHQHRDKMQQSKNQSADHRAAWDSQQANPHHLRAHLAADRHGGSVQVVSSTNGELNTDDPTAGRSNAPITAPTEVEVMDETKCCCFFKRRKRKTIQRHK
Chain of Casein kinase I isoform gamma-1 (Homo sapiens) (Q9HCP0 whole entry, looked up, canonical isoform): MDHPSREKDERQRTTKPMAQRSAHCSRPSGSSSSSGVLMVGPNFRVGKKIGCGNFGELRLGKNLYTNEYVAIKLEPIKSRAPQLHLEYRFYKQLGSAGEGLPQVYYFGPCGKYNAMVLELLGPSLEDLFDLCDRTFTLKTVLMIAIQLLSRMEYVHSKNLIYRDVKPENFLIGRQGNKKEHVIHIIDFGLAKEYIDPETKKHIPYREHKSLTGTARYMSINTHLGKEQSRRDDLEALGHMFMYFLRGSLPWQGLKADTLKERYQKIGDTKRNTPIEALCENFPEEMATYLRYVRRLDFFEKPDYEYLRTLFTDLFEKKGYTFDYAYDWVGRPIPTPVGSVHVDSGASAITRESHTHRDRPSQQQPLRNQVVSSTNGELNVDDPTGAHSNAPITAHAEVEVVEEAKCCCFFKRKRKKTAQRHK

Row | SMILES | inhibition [1] | inhibition [2] | inhibition [3] | inhibition [4] | inhibition [5] | inhibition [6] | inhibition [7] | inhibition [8] | inhibition [9] | inhibition [10] | inhibition [11] | inhibition [12] | inhibition [13] | inhibition [14] | inhibition [15] | inhibition [16] | inhibition [17] | inhibition [18] | inhibition [19] | inhibition [20]
1 | Nc1ncnc2occ(-c3ccc(NC(=O)Nc4cc(C(F)(F)F)ccc4F)cc3)c12 | 6.12% and 3.01% | 0.74% and -0.54% | -2.13% and 0.25% | 0.34% and -1.88% | -2.39% and -1.51% | -0.66% and -1.83% | 4.18% and -1.62% | 1.37% and -1.43% | 5.11% and 0.87% | 0.83% and -2.39% | 4.53% and -0.27% | 0.69% and 0.19% | 6.26% and 0.91% | 2.66% and 1.33% | 11.4% and 4.55% | 2.5% and 0.72% | 13.5% and 5.32% | 2.09% and 0.45% | 15.5% and 5.95% | 1.13% and 2.46%
2 | N#Cc1ccc2c(-c3ccnc(NC4CC4)n3)c(-c3ccc(F)cc3)nn2c1 | 0.07% | 1.44% | -1.14% | 1.07% | -0.63% | 3.72% | 30.1% | 1.85% | 4.03% | 2% | 3.98% | 2.06% | 5.03% | 0.15% | -0.22% | 1.26% | 0.36% | 1% | 0.3% | -0.85%
3 | CCS(=O)(=O)c1ccc(OC)c(Nc2ncc(-c3cccc(F)c3)o2)c1 | 11.5% | 6.42% | 5.86% | 3.41% | 3.46% | 5.47% | 7.11% | 4.64% | 5.04% | 3.91% | 4.64% | 3.7% | 4.58% | 1.72% | 0.96% | 3.74% | 4.31% | 4.05% | 5.69% | -0.92%
4 | COc1cc2c(cc1Nc1nc(Nc3cccc(F)c3C(N)=O)c3cc[nH]c3n1)N(C(=O)CN1CCN(C(C)C)CC1)CC2 | 3.05% | 5.1% | 31.9% | 2.49% | 12.4% | 1.84% | 11.4% | 2.53% | 5.76% | 2.46% | 5.31% | 3.51% | 7.32% | 2.14% | 0.55% | 3.46% | 1.57% | 0.67% | 0.45% | -1.81%
5 | COc1cc(Nc2ncc(-c3ccccc3)o2)cc(OC)c1 | 4.2% | 4.25% | 4.53% | 2.32% | 2.49% | 4.52% | 3.47% | 4.39% | 4.78% | 4.11% | 5.36% | 5.09% | 3.43% | 0.36% | 4.4% | 1.87% | 12.7% | 3.39% | 15.1% | -1.04%
6 | COc1cccc(-n2ncc3c(N/N=C/c4ccc(C(=O)NCCN(C)C)cc4)ncnc32)c1 | 11.2% | 1.35% | 0.43% | -0.44% | -0.81% | 1.58% | 7.14% | 2.73% | 11.7% | 1.5% | 8.69% | 1.94% | 11.9% | 44.7% | 77.2% | 36.1% | 89.9% | 13.4% | 48.4% | 5.6%
7 | O=C1Nc2ccccc2/C1=C1\CCc2cc(O)ccc21 | 13% | 3.88% | 6.96% | 1.83% | 2.14% | 4.95% | 9.64% | 5% | 6.41% | 3.27% | 8.01% | 4.01% | 6.11% | 1.03% | 3.82% | 3.01% | 5.49% | 5.72% | 10.6% | 4.58%
8 | CS(=O)(=O)CCNCc1ccoc1-c1ccc2ncnc(Nc3ccc(OCc4ccccc4)cc3)c2c1 | -2.25% | 0.51% | 0.84% | 1.17% | 0.75% | 1.49% | -0.39% | 0.5% | 1.25% | 0.24% | 0.93% | 1.14% | 0.44% | -0.72% | 1.35% | 1.48% | 3.32% | 1.98% | 3.45% | -1.56%
9 | NS(=O)(=O)c1ccc(N/N=C2\C(=O)Nc3cccc(CCc4ccncc4)c32)cc1 | 4.17% | 2.49% | 1.9% | 0.54% | 1.32% | 1.84% | -0.19% | 0.44% | 0.85% | 0.15% | 0.54% | 0.32% | 0.29% | 9.4% | 21.9% | 51.4% | 71.6% | 53.5% | 67.7% | 32.4%
10 | COc1ccc2ncn(-c3cc(O[C@H](C)c4ccccc4C(F)(F)F)c(C(N)=O)s3)c2c1 | -0.87% | 1.48% | 1.53% | -0.29% | 0.97% | 0.31% | 2.23% | -1.06% | -0.1% | -0.92% | -0.54% | -1.87% | 0.68% | 0.65% | 3.45% | 1.04% | 0.96% | -0.81% | 1.48% | 1.1%
11 | O=C(Nc1n[nH]c2nnc(-c3cccnc3)cc12)C1CC1 | 1.3% | 0.18% | 1.92% | -0.11% | 0.95% | -0.76% | -2.19% | -0.63% | 0.33% | -0.76% | -0.48% | -0.12% | 0.24% | 33.3% | 72.5% | 65.5% | 91.2% | 38.9% | 75.3% | 35.9%
12 | COc1cc(N2CCN(C(C)C)CC2)ccc1Nc1nc(Nc2cccc(F)c2C(=O)O)c2cc[nH]c2n1 | 6.19% | 21.1% | 70.9% | 9.88% | 49.2% | 6.82% | 7.9% | 3.56% | 5.73% | 2.68% | 4.83% | 1.83% | 4.22% | 1.3% | 1.51% | 1.99% | 5.79% | 4.11% | 4.66% | 4.48%
13 | COc1cc(N2CCN(C(C)C)CC2)ccc1Nc1nc(Nc2cccc3ncccc23)c2cc[nH]c2n1 | 0.59% | 5.22% | 31.2% | 0.31% | 11.3% | -0.03% | 2.43% | -1.03% | -0.55% | -1.25% | -1.47% | -2.11% | 0.2% | 1.38% | 4.94% | 1.96% | 3.44% | 2.69% | 4.49% | 1.33%
